Experimental data published in PubChem BioAssay (NCATS).
Records with an inconclusive call do not appear. Calls of active or inactive are those of the source. Unless noted, calls follow the shape of the dose curve; as a rule, active = well fitted inhibition curve with a large enough effect; inconclusive = small, poorly fitted or top-dose-only effect; inactive = flat fitted curve, though single readings scatter.

Experiments:
CRL-7250 = normal cell line; experiment: qHTS assay to identify novel small-molecules to repurpose for Merkel cell carcinoma treatment (AID 1296009); details: MCC and control cell lines, CellTiter-Glo viability, 72 h; series mostly up to 92 µM; also: nearly all actives have a fitted effect of over 60% in size
In short: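 Cell viability measured by CellTiter-Glo following 72 hr compound treatment at 37 degree celsius, with NPC and MIPE libraries tested in 8- and 11-point concentration series.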

[1] = qHTS for Inhibitors of the Functional Ribonucleoprotein Complex (vRNP) of Lassa (LASV) Arenavirus: LASV Primary Screen - GLuc reporter signal (AID 1347082; calls by dose curve; tested in HEK293 reporter line; also: % is scaled to controls: 0 for no effect and ±100 for the full control effect; nearly all actives have a fitted effect of over 60% in size)
[2] = qHTS for Inhibitors of the Functional Ribonucleoprotein Complex (vRNP) of Lassa (LASV) Arenavirus: Viability assay - alamar blue signal for LASV Primary Screen (AID 1347083; calls by dose curve; tested in HEK293 reporter line; also: % is scaled to controls: 0 for no effect and ±100 for the full control effect; nearly all actives have a fitted effect of over 80% in size)
[3] = qHTS for Inhibitors of the Functional Ribonucleoprotein Complex (vRNP) of Lymphocytic Choriomeningitis Arenaviruses (LCMV): Viability assay - alamar blue signal for LCMV Primary Screen (AID 1347085; calls by dose curve; tested in HEK293 reporter line; also: % is scaled to controls: 0 for no effect and ±100 for the full control effect; nearly all actives have a fitted effect of over 80% in size)
[4] = molecular target: Nucleoprotein (Lymphocytic choriomeningitis virus (strain Armstrong)) (UniProt P09992); experiment: qHTS for Inhibitors of the Functional Ribonucleoprotein Complex (vRNP) of Lymphocytic Choriomeningitis Arenaviruses (LCMV): LCMV Primary Screen - GLuc reporter signal (AID 1347086; calls by dose curve; also: % is scaled to controls: 0 for no effect and ±100 for the full control effect; nearly all actives have a fitted effect of over 70% in size)
Sequence of Nucleoprotein (Lymphocytic choriomeningitis virus (strain Armstrong)) (P09992 whole entry, looked up): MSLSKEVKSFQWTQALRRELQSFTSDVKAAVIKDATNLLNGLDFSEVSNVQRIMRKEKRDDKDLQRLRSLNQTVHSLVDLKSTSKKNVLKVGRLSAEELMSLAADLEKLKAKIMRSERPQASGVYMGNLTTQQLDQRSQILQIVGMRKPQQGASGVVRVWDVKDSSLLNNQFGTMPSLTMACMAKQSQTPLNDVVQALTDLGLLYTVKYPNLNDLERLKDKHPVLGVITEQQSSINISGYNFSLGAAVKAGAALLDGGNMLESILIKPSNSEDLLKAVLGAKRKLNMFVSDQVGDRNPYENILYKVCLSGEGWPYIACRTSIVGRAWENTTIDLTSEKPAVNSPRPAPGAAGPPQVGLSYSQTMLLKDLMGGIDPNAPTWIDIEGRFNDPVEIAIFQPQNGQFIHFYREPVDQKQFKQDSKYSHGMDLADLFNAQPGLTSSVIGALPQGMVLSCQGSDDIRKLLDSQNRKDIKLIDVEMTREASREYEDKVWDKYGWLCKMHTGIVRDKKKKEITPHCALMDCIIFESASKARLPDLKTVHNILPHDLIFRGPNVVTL

O=S(=O)(Nc1ccccn1)c1ccc(N=Cc2c(O)[nH]c3ccc4ncsc4c23)cc1
inactive: outcome (CRL-7250) inactive [at 9.27 µM]

CN(C1CCc2c(c3ccccc3n2CC(=O)O)C1)S(=O)(=O)c1ccc(F)cc1 (stereo unspecified)
inactive: Potency [1] | Potency [2] | Potency [3] | Potency [4] | Potency (CRL-7250)

CN(C)CCOc1ccc(-c2nc(-c3ccc4c(c3)CCC4=NO)c(-c3ccncc3)[nH]2)cc1
inactive: Potency [1] | Potency [2] | Potency [3] | Potency [4] | Potency (CRL-7250)

O=C(CS(=O)Cc1ccco1)NCC=CCOc1cc(CN2CCCCC2)ccn1 (stereo unspecified)
inactive: Potency [1] | Potency [2] | Potency [3] | Potency [4] | Potency (CRL-7250)

CC1C(=O)OC2C(O)C34C5CC(C(C)(C)C)C36C(OC(=O)C6O)OC4(C(=O)O5)C12O (stereo unspecified)
inactive: Potency [1] | Potency [2] | Potency [3] | Potency [4] | Potency (CRL-7250)

CCOC(=O)N1CCN([N+]([O-])=NOc2cc(ON=[N+]([O-])N3CCN(C(=O)OCC)CC3)c([N+](=O)[O-])cc2[N+](=O)[O-])CC1
inactive: Potency [1] | Potency [2] | Potency [3] | Potency [4] | Potency (CRL-7250)

CCOC(=O)O[C@]1(C(=O)OCCl)CC[C@@H]2[C@H]3CCC4=CC(=O)C=C[C@]4(C)[C@@H]3[C@@H](O)C[C@@]21C
inactive: Potency [1] | Potency [2] | Potency [3] | Potency [4] | Potency (CRL-7250)

C[N+]1(C)[C@@H]2C[C@@H](OC(=O)C(O)(c3cccs3)c3cccs3)C[C@H]1[C@@H]1O[C@@H]12
inactive: Potency [1] | Potency [2] | Potency [3] | Potency [4] | Potency (CRL-7250)

CC(C)(C)[C@H](NC(=O)c1ccc(N)c(Cl)c1)C(=O)N1CCC[C@@H]1C(=O)N[C@H](C#N)CC(=O)O
inactive: activity change, negative = inhibition [1] -4.12% [at 5.82 µM] | activity change, negative = reduced viability [2] 2.61% [at 5.82 µM] | activity change, negative = lower viability [3] 8.73% [at 5.82 µM] | activity change, negative = inhibition [4] 63.3% [at 5.82 µM] | outcome (CRL-7250) inactive [at 4.96 µM]

CC1(C)S[C@H]2[C@H](NC(=O)[C@@H](N)c3ccc(O)cc3)C(=O)N2[C@@H]1C(=O)O
inactive: Potency [1] | Potency [2] | Potency [3] | Potency [4] | Potency (CRL-7250)

CN[C@@H]1[C@@H](O)[C@@H](O[C@@H]2[C@@H](O)[C@H](O[C@H]3O[C@H](CN)[C@@H](O)[C@H](O)[C@@H]3O)[C@@H](N)C[C@@H]2NC(=O)[C@@H](O)CN)OC[C@]1(C)O
inactive: Potency [1] | Potency [2] | Potency [3] | Potency [4] | Potency (CRL-7250)

CN(C)CCC=C1c2ccccc2COc2ccc(CC(=O)O)cc21
inactive: Potency [1] | Potency [2] | Potency [3] | Potency [4] | Potency (CRL-7250)
